Our source for the mean cell size and cell count values is the supplement of paper PMC4709259.

Test [1] has as its system Jurkat. Put plainly: mean cell size (FSC-A) relative to DMSO control (fraction of control); higher = larger cells. To be noted: 48 h. In a few lines:
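Jurkat cells seeded at 600 cells/µl were incubated 1 h, then exposed for 48h to the Enzo Screen-Well FDA Approved Drug Library v2.0 at 25µM in 0.9% (v/v) final DMSO. Drugs that cut counts below 20% of controls were diluted 10-fold and retested, down to 25nM. Cell count and mean cell size (forward scatter area) were read on an Accuri C6 flow cytometer, relative to solvent-only controls. Plates held 6-12 controls; values are means of 3 biological replicates.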

Test [2] deals with Jurkat. Description: cell count relative to DMSO control (fraction of control); higher = more cells (less growth inhibition). To be noted: 48 h.

Structures can show the parent of a compound that is named as a salt. ± gives the standard deviation.

`CCOC(=O)O[C@]1(C(=O)OCCl)CC[C@H]2[C@@H]3CCC4=CC(=O)C=C[C@]4(C)[C@H]3[C@@H](O)C[C@@]21C` [Loteprednol Etabonate] (concentration: 25 µM) returned a mean cell size in the test with Jurkat [1] of 0.892 ± 0.027. The molecule further registered a cell count in the test with Jurkat [2] of 1.08 ± 0.067.
The corresponding values for `Cc1cccc(C)c1OCC(=O)N[C@@H](Cc1ccccc1)[C@@H](O)C[C@H](Cc1ccccc1)NC(=O)[C@H](C(C)C)N1CCCNC1=O` [Lopinavir] (concentration: 25 µM) are 0.8546 ± 0.0077 and 0.373 ± 0.029.
In the same order, the values of `O=C1CN2Cc3c(ccc(Cl)c3Cl)N=C2N1` [Anagrelide] (concentration: 25 µM) are 1 ± 0.023 and 0.696 ± 0.12.
Take `Cn1c(=O)c2nc[nH]c2n(C)c1=O` [Theophylline] (concentration: 25 µM): the mean cell size in the test with Jurkat [1] was determined as 0.947 ± 0.041. The molecule also registered a cell count with Jurkat [2] of 1.05 ± 0.031.
In the test with Jurkat [1], `Nc1ccc(O)c(C(=O)O)c1` [Mesalamine (5-Aminosalicylic Acid)] (concentration: 25 µM) gave a mean cell size of 0.912 ± 0.019. In addition, the cell count in the test on Jurkat [2] was found to be 1 ± 0.046.
The corresponding values for `CC(C)(O)c1ccccc1CC[C@@H](SCC1(CC(=O)O)CC1)c1cccc(/C=C/c2ccc3ccc(Cl)cc3n2)c1` [Montelukast·Na] (concentration: 25 µM) are 1.02 ± 0.077 and 0.476 ± 0.16.
In the same order, the values of `C/C(=C\C(=O)OCCCCCCCCC(=O)O)C[C@@H]1OC[C@H](C[C@@H]2O[C@H]2[C@@H](C)[C@H](C)O)[C@@H](O)[C@H]1O` [Mupirocin] (concentration: 25 µM) are 0.928 ± 0.065 and 0.525 ± 0.18.
In the test with Jurkat [1], `NC(=O)c1cn(Cc2c(F)cccc2F)nn1` [Rufinamide] (concentration: 25 µM) showed a mean cell size of 0.968 ± 0.042. In addition, in the test on Jurkat [2], the cell count was 0.803 ± 0.055.
With `CCCCCOc1ccc(-c2cc(-c3ccc(C(=O)N[C@H]4C[C@@H](O)[C@@H](O)NC(=O)[C@@H]5[C@@H](O)[C@@H](C)CN5C(=O)[C@H]([C@H](O)CC(N)=O)NC(=O)[C@H]([C@H](O)[C@@H](O)c5ccc(O)c(OS(=O)(=O)O)c5)NC(=O)[C@@H]5C[C@@H](O)CN5C(=O)[C@H]([C@@H](C)O)NC4=O)cc3)no2)cc1` [Micafungin] (concentration: 25 µM), in the test on Jurkat [1], the mean cell size was 0.993 ± 0.031. For the same molecule, the cell count in the test with Jurkat [2] is 0.52 ± 0.081.
In the same order, the values of `Cc1ccccc1C(OCCN(C)C)c1ccccc1` (configuration not stated) [Orphenadrine Citrate] (concentration: 25 µM) are 0.975 ± 0.056 and 0.742 ± 0.13.
The corresponding values for `O=NN(CCCl)C(=O)NCCCl` [Carmustine] (concentration: 25 µM) are 1.066 ± 0.0089 and 0.767 ± 0.014.
In the same order, the values of `Cc1cccc(CN2CCN(C(c3ccccc3)c3ccc(Cl)cc3)CC2)c1` (configuration not stated) [Meclizine Dihydrochloride] (concentration: 25 µM) are 0.965 ± 0.024 and 0.703 ± 0.088.
For the molecule `Clc1ccc(COC(Cn2ccnc2)c2ccc(Cl)cc2Cl)c(Cl)c1` (configuration not stated) [Miconazole] (concentration: 25 µM), the mean cell size with Jurkat [1] stood at 0.976 ± 0.04. In addition, the cell count in the test on Jurkat [2] came to 0.586 ± 0.11.
The corresponding values for `O=C(O)COCCN1CCN(C(c2ccccc2)c2ccc(Cl)cc2)CC1` (configuration not stated) [Cetirizine 2HCl] (concentration: 25 µM) are 0.962 ± 0.032 and 1.01 ± 0.12.
The corresponding values for `COc1cc(Cc2cnc(N)nc2N)cc(OC)c1OC` [Trimethoprim] (concentration: 25 µM) are 0.969 ± 0.039 and 0.457 ± 0.11.
In the test on Jurkat [1], `CN[C@H](CC(C)C)C(=O)N[C@H]1C(=O)N[C@@H](CC(N)=O)C(=O)N[C@H]2C(=O)N[C@H]3C(=O)N[C@H](C(=O)N[C@H](C(=O)O)c4cc(O)cc(O)c4-c4cc3ccc4O)[C@H](O)c3ccc(c(Cl)c3)Oc3cc2cc(c3O[C@@H]2O[C@H](CO)[C@@H](O)[C@H](O)[C@H]2O[C@H]2C[C@](C)(N)[C@H](O)[C@H](C)O2)Oc2ccc(cc2Cl)[C@H]1O` [Vancomycin·HCl] (concentration: 25 µM) displayed a mean cell size of 1.02 ± 0.021. In the test on Jurkat [2], the cell count amounted to 1.19 ± 0.13.
As to `CCC[C@@H]1C[C@@H](C(=O)N[C@@H]([C@H]2O[C@H](SC)[C@H](O)[C@@H](O)[C@H]2O)[C@@H](C)O)N(C)C1` [Lincomycin·HCl] (concentration: 25 µM), the mean cell size with Jurkat [1] was determined as 1.1 ± 0.045. The cell count in the test on Jurkat [2] was 0.754 ± 0.11.
In turn, `CC(C)C[C@H](NC(=O)[C@@H](Cc1c[nH]c2ccccc12)NC(=O)[C@H](Cc1ccc(O)cc1)NC(=O)[C@H](CO)NC(=O)[C@H](Cc1c[nH]c2ccccc12)NC(=O)[C@H](Cc1cnc[nH]1)NC(=O)[C@@H]1CCC(=O)N1)C(=O)N[C@@H](CCCN=C(N)N)C(=O)N1CCC[C@H]1C(=O)NCC(N)=O` [Triptorelin Acetate] (concentration: 25 µM) displayed a mean cell size with Jurkat [1] of 0.997 ± 0.014. The molecule further gave a cell count with Jurkat [2] of 0.458 ± 0.081.
The corresponding values for `CC(C)Nc1cccnc1N1CCN(C(=O)c2cc3cc(NS(C)(=O)=O)ccc3[nH]2)CC1` [Delavirdine Mesylate] (concentration: 25 µM) are 0.942 ± 0.036 and 0.887 ± 0.099.
The corresponding values for `O=C(O)C1(C(=O)O)CCC1.[NH2-].[NH2-].[Pt+2]` [Carboplatin] (concentration: 25 µM) are 1.08 ± 0.016 and 0.51 ± 0.029.
In the test on Jurkat [1], `C=CC[C@@H]1/C=C(\C)C[C@H](C)C[C@H](OC)[C@H]2O[C@@](O)(C(=O)C(=O)N3CCCC[C@H]3C(=O)O[C@H](/C(C)=C/[C@@H]3CC[C@@H](O)[C@H](OC)C3)[C@H](C)[C@@H](O)CC1=O)[C@H](C)C[C@@H]2OC` [Tacrolimus (Fk506)] (concentration: 25 µM) showed a mean cell size of 0.83 ± 0.065. The cell count with Jurkat [2] was found to be 0.408 ± 0.045.
In the case of `Clc1ccc(COC(Cn2ccnc2)c2ccc(Cl)cc2Cl)cc1` (configuration not stated) [Econazole Nitrate] (concentration: 25 µM), in the test on Jurkat [1], the mean cell size was found to be 0.959 ± 0.03. Moreover, in the test with Jurkat [2], the cell count was 0.774 ± 0.096.
Molecule `C[C@@](Cc1ccc(O)c(O)c1)(NN)C(=O)O` [Carbidopa] (concentration: 25 µM) returned a mean cell size in the test with Jurkat [1] of 0.939 ± 0.027. In the test with Jurkat [2], the cell count was 0.439 ± 0.09.
For `C=CC1=C(C(=O)O)N2C(=O)[C@@H](NC(=O)/C(=N\OCC(=O)O)c3csc(N)n3)[C@H]2SC1` [Cefixime] (concentration: 25 µM), the mean cell size with Jurkat [1] was 0.977 ± 0.018. This molecule also displayed a cell count in the test on Jurkat [2] of 0.846 ± 0.069.
In the test with Jurkat [1], `CN1CCN(C2=Nc3cc(Cl)ccc3Nc3ccccc32)CC1` [Clozapine] (concentration: 25 µM) returned a mean cell size of 0.966 ± 0.025. Moreover, the cell count with Jurkat [2] was determined as 0.494 ± 0.17.
In the same order, the values of `COc1cc2ncnc(Nc3ccc(F)c(Cl)c3)c2cc1OCCCN1CCOCC1` [Gefitinib] (concentration: 2.5 µM) are 1.04 ± 0.045 and 0.736 ± 0.11.
As for `C[C@@H](NCCCc1cccc(C(F)(F)F)c1)c1cccc2ccccc12` [Cinacalcet·HCl] (concentration: 25 µM), in the test on Jurkat [1], the mean cell size was found to be 1.03 ± 0.051. This molecule returned a cell count in the test with Jurkat [2] of 0.577 ± 0.089.
The corresponding values for `N=C(N)c1ccc(OCCCCCOc2ccc(C(=N)N)cc2)cc1` [Pentamidine Isethionate] (concentration: 25 µM) are 0.878 ± 0.021 and 0.601 ± 0.055.
`CC(C(=O)O)c1ccc(-c2ccccc2)c(F)c1` (configuration not stated) [Flurbiprofen] (concentration: 25 µM) showed a mean cell size in the test on Jurkat [1] of 0.974 ± 0.032. Further, the cell count with Jurkat [2] came out at 0.881 ± 0.083.
Regarding `COC(=O)C1=C(C)NC(C)=C(C(=O)OC)C1c1ccccc1[N+](=O)[O-]` [Nifedipine] (concentration: 2.5 µM), in the test with Jurkat [1], the mean cell size worked out at 1.02 ± 0.036. The cell count in the test with Jurkat [2] amounted to 0.92 ± 0.1.
The corresponding values for `C[C@@H](O)[C@H]1C(=O)N2C(C(=O)O)=C(S[C@@H]3CN[C@H](CNS(N)(=O)=O)C3)[C@H](C)[C@H]12` [Doripenem] (concentration: 25 µM) are 0.94 ± 0.011 and 0.963 ± 0.12.
`CC(C)c1nc(CN(C)C(=O)N[C@H](C(=O)N[C@@H](Cc2ccccc2)C[C@H](O)[C@H](Cc2ccccc2)NC(=O)OCc2cncs2)C(C)C)cs1` [Ritonavir] (concentration: 25 µM) showed a mean cell size with Jurkat [1] of 0.999 ± 0.079. The same molecule returned a cell count in the test with Jurkat [2] of 0.564 ± 0.14.
For `CCCc1nc(C(C)(C)O)c(C(=O)O)n1Cc1ccc(-c2ccccc2-c2nnn[nH]2)cc1` [Olmesartan] (concentration: 25 µM), the mean cell size with Jurkat [1] turned out to be 0.97 ± 0.034. Besides, the cell count in the test with Jurkat [2] stood at 1.16 ± 0.1.
The corresponding values for `CCCCc1oc2ccccc2c1C(=O)c1cc(I)c(OCCN(CC)CC)c(I)c1` [Amiodarone·HCl] (concentration: 2.5 µM) are 1.05 ± 0.018 and 0.616 ± 0.12.
The corresponding values for `CCC1(c2ccccc2)C(=O)NCNC1=O` [Primidone] (concentration: 25 µM) are 1 ± 0.021 and 0.618 ± 0.18.
Regarding `CCCc1nc(C)c2c(=O)nc(-c3cc(S(=O)(=O)N4CCN(CC)CC4)ccc3OCC)[nH]n12` [Vardenafil] (concentration: 25 µM), the mean cell size in the test on Jurkat [1] was 0.966 ± 0.021. Besides, the cell count with Jurkat [2] was determined as 0.646 ± 0.099.
In the same order, the values of `Nc1ccc(S(=O)(=O)c2ccc(N)cc2)cc1` [Dapsone] (concentration: 25 µM) are 0.9573 ± 0.0072 and 0.976 ± 0.1.
Turning to `CS(=O)(=O)OCCCCOS(C)(=O)=O` [Busulfan] (concentration: 25 µM), in the test with Jurkat [1], the mean cell size was 1.03 ± 0.016. In the test with Jurkat [2], this molecule yielded a cell count of 0.343 ± 0.046.
The corresponding values for `Nc1ccn([C@@H]2O[C@H](CO)[C@@H](O)C2(F)F)c(=O)n1` [Gemcitabine·HCl] (concentration: 25 nM) are 1.12 ± 0.024 and 0.427 ± 0.09.
The corresponding values for `CCN[C@H]1C[C@H](C)S(=O)(=O)c2sc(S(N)(=O)=O)cc21` [Dorzolamide·HCl] (concentration: 25 µM) are 0.965 ± 0.04 and 0.675 ± 0.14.
In the same order, the values of `CC(C)/N=c1\cc2n(-c3ccc(Cl)cc3)c3ccccc3nc-2cc1Nc1ccc(Cl)cc1` [Clofazimine] (concentration: 2.5 µM) are 0.952 ± 0.03 and 0.695 ± 0.066.
`C#C[C@]1(O)CC[C@H]2[C@@H]3CCc4cc(O)ccc4[C@H]3CC[C@@]21C` [Ethinyl Estradiol] (concentration: 25 µM) came in with a mean cell size in the test with Jurkat [1] of 1.22 ± 0.075. This molecule returned a cell count in the test on Jurkat [2] of 0.263 ± 0.035.
In the test on Jurkat [1], `c1ccc2c(CC3=NCCN3)cccc2c1` [Naphazoline·HCl] (concentration: 25 µM) came in with a mean cell size of 0.94 ± 0.024. The same molecule registered a cell count in the test on Jurkat [2] of 0.864 ± 0.024.
The molecule `C[C@@H]1C[C@H]2[C@@H]3CCC4=CC(=O)C=C[C@]4(C)[C@@]3(Cl)[C@@H](O)C[C@]2(C)[C@@]1(OC(=O)c1ccco1)C(=O)CCl` [Mometasone Furoate] (concentration: 25 µM) came in with a mean cell size with Jurkat [1] of 0.915 ± 0.037. This molecule also gave a cell count in the test on Jurkat [2] of 0.47 ± 0.17.
The corresponding values for `COc1c(C)c2c(c(O)c1C/C=C(\C)CCC(=O)O)C(=O)OC2` [Mycophenolic Acid] (concentration: 2.5 µM) are 1.01 ± 0.014 and 0.225 ± 0.05.
In the same order, the values of `CC(C)OC(=O)CCC/C=C\C[C@@H]1[C@@H](CC[C@@H](O)CCc2ccccc2)[C@H](O)C[C@@H]1O` [Latanoprost] (concentration: 25 µM) are 0.981 ± 0.046 and 0.534 ± 0.18.
